HIV RNase H inh-1: blocks HIV-1 RNase H cleavage of RNA/DNA duplex; P04585; RT-RNase H RNA/DNA duplex cleavage, fluorescence; inhibition, % at 10 µM; 65,000 tested, 1.9% active; in the data active = inhibition above about 50%
HIV RNase H inh-2: confirmation of HIV-1 reverse transcriptase RNase H inhibitors; AID 651; inhibition, % at 10 µM; Recombinant RT RNase H, fluorescent RNA/DNA duplex cleavage; 1,000 tested, 39% active; shares compounds with HIV RNase H inh-1; in the data active = inhibition above about 48%; inconclusive = no clear call, values can overlap the other calls
Starred values were filed as active, the others as inactive; ? = inconclusive. Only a selection was taken, and hits are over-represented in it overall.

SMILES	HIV RNase H inh-1	others
CCc1ccc(N/C(SC)=C(/C#N)C(N)=O)cc1	-18.1
CCOc1ccc(S(=O)(=O)Nc2cc(Sc3ncn[nH]3)c3oc(=O)sc3c2)cc1	87.5*	HIV RNase H inh-2=37.6*
CCOC(=O)c1sc(NC(=O)CSc2nnc3c4ccccc4n(CC)c3n2)nc1C	74.0*	HIV RNase H inh-2=42.0
COc1cccc2cc(C(C)=O)c(=O)oc12	-3.0
O=C1NC(Cc2c[nH]c3ccccc23)C(=O)N1CCOc1ccccc1 (stereo not given)	-13.9
COc1c(S(=O)(=O)N2CCCCC2)ccc2c(S(=O)(=O)N3CCCCC3)cccc12	-8.4
CCCc1nnc(NC(=O)CCN2C(=O)c3ccccc3C2=O)s1	-3.1
COc1ccc(-c2cn3c4c(sc3n2)CCCC4)cc1	-20.0
Cc1ccc(-c2nnn(CC(=O)Nc3cccc4cccnc34)n2)o1	-8.8
CCOC(=O)C1=C(C)NC(C)=C(C(=O)OCC)C1C(=O)OCC(=O)N1CCC(C)CC1	-2.3
COc1cc(OC)cc(C(=O)N2c3ccc(F)cc3CCC2C)c1 (stereo not given)	-5.4
O=C(CSc1nnnn1-c1ccc2c(c1)OCCO2)N1CCc2ccccc21	1.0
CCOc1ccccc1NC(=O)Cn1nnc(-c2ccc(OCC)c(OCC)c2)n1	12.0
COC(=O)C1=C(C)OC(N)=C(C#N)C1c1ccccc1 (stereo not given)	-40.5
O=S(=O)(Nc1ccccc1Cl)c1ccc(F)cc1	-6.3
O=C(NCc1ccccn1)c1c(O)c2cccc3c2n(c1=O)CC3	4.4
O=C(NCCNCCO)c1c(O)c2cccc3c2n(c1=O)CCC3	-8.2
COc1ccc(-c2cc(C(=O)Nc3ccccc3SC)no2)cc1OC	91.2*	HIV RNase H inh-2=3.6
Cc1nc(SCC(=O)Nn2c(-c3ccccc3)nc3ccccc3c2=O)n[nH]1	-5.1
O=C(CSc1ncc(-c2ccc(F)cc2)[nH]1)N1CCCCC1	2.0
CCSc1ccccc1C(=O)Nc1nncs1	56.0*	HIV RNase H inh-2=17.9
CC(=O)C1=C(C)NC(SCSc2ccccc2)=C(C#N)C1c1cccnc1 (stereo not given)	-75.3
